The values below come from PubChem BioAssay (NCI).

This is part of a sample that, as a whole, favours compounds with a hit. Of some 83,000 tested, about 20% had one in any assay.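 For each line, cells grew in 96-well plates with the test compound present at a single concentration for 48 hours.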 Values without a mark were called inactive. The source made the active and inactive calls. How the source made its calls: active means growth percent below 10; inactive means the rest.

Some test systems named below: T-47D breast; BT-549 breast; MDA-MB-435 melanoma; SW-620 colon; HCT-116 colon; HCC-2998 colon; KM12 colon; MCF7 breast.
Test in all cases: NCI-60 one-dose screen, 48 h (100 = growth as untreated, 0 = no growth, -100 = all killed)
What all share (conditions): 10 µM unless noted

For the compound `CCC(c1ccc(OC)cc1)C(CC)c1ccc(O)c(CN2CCCCC2)c1` (stereo not drawn), the growth in the test on T-47D breast was 36.9%; with BT-549 breast, 72.1%; in the test on MDA-MB-435 melanoma, 81.6%; in the test with SW-620 colon it was 71.6%; in the test on HCT-116 colon it was 38.7%; in the test on HCC-2998 colon, 6.27% (active). In addition, the growth in the test on KM12 colon was 79.7%.

As to `O=C(N/N=C\c1ccccc1O)C1CC1`, the growth in the test on T-47D breast was 86.8%; in the test with BT-549 breast, 112%; in the test on MDA-MB-435 melanoma, 112%; in the test with SW-620 colon, 108%; with HCT-116 colon, 107%; with HCC-2998 colon, 103%. In addition, the growth in the test on KM12 colon was 100%.

As to `Cc1ccc(Cc2cnc(NC(=O)/C=C/c3cccc(C)c3)s2)cc1`, the growth was 39.8% in the test on T-47D breast; -5.4% (active) with BT-549 breast; -44.7% (active) in the test on MDA-MB-435 melanoma; 17% in the test on SW-620 colon; 14.6% in the test on MCF7 breast; 16.1% with KM12 colon.

For `O=C1CCCC=CC[C@H]2C=C(Cl)C(=O)C2=CC[C@H](CCCCC(F)(F)F)OC(=O)CCCC=CC[C@H]2C=C(Cl)C(=O)C2=CC[C@H](CCCCC(F)(F)F)OC(=O)CCCC=CC[C@H]2C=C(Cl)C(=O)C2=CC[C@H](CCCCC(F)(F)F)O1`, the growth is 71.2% [6.25 µM] with T-47D breast; 78.5% [6.25 µM] in the test with BT-549 breast; 30.6% [6.25 µM] with MDA-MB-435 melanoma; 17.3% [6.25 µM] in the test with SW-620 colon; 7.18% [6.25 µM] (active) in the test with HCT-116 colon; 98.5% [6.25 µM] in the test on HCC-2998 colon. Besides, in the test on KM12 colon, the growth was 94.3% [6.25 µM].

Turning to `COc1cnc2c(c1)C(=O)c1c-2n(CCCNC(C)C)c(=O)c2cc([N+](=O)[O-])ccc12`, the growth in the test on T-47D breast was -24.9% (active); in the test on BT-549 breast, -63.1% (active); in the test on MDA-MB-435 melanoma, -95.8% (active); with SW-620 colon, -38.8% (active); in the test with MCF7 breast, -47.4% (active); in the test on HCC-2998 colon, -83.4% (active). In the test with KM12 colon, the growth was -39.8% (active).

As to `COc1cc2c(cc1-c1c(C)noc1C)ncc1nc(C3CC3)n([C@H](C)COC(F)F)c12`, the growth is 32.7% with T-47D breast; 71.6% in the test with BT-549 breast; 44.3% in the test with MDA-MB-435 melanoma; 62.7% with SW-620 colon; 37% in the test on HCT-116 colon; 51.5% with KM12 colon.

For `COc1ccc(C(=O)c2cc(OC)c(OC)c(OC)c2)cc1/C=C/C(=O)c1cc(OC)c(OC)c(OC)c1`, the growth with T-47D breast is 89.7%; in the test on BT-549 breast, 86.8%; in the test with MDA-MB-435 melanoma, 65.2%; in the test on SW-620 colon, 92.9%; with HCT-116 colon, 67.8%; in the test with HCC-2998 colon it was 100%. For the same compound, the growth in the test with KM12 colon was 86.6%.

With `CC(C)(C)c1ccc(OP(=S)(N/N=C/c2ccccc2O)Oc2ccc(C(C)(C)C)cc2)cc1`, the growth in the test with T-47D breast is 70.2%; with BT-549 breast it was 89.5%; in the test on MDA-MB-435 melanoma, 72%; with SW-620 colon it was 77.7%; with HCT-116 colon, 42.9%; in the test with HCC-2998 colon, 86.2%. Besides, the growth with KM12 colon was 67.2%.

On to `C[C@H]1[C@@H]2[C@H]3CC[C@@H]4[C@@]5(C)Cc6c([nH]c7ccccc67)C(C)(C)[C@@H]5CC[C@@]4(C)[C@]3(C)CC[C@]23CO[C@]1(C)[C@@H](C(=O)/C=C/c1ccccn1)C3`, for which the growth in the test on T-47D breast was 65%; in the test on BT-549 breast it was 87.1%; with MDA-MB-435 melanoma, 83.8%; in the test on SW-620 colon it was 95.9%; in the test with HCT-116 colon, 46.4%; with HCC-2998 colon it was 103%. Moreover, the growth in the test on KM12 colon is 93.2%.

Consider `C=C(C)[C@@H]1CC[C@]2(C(=O)O)CC[C@]3(C)[C@H](CC[C@@H]4[C@@]5(C)C/C(=C/c6ccc(OC)cc6)C(=O)C(C)(C)[C@@H]5CC[C@]43C)[C@@H]12`, for which the growth in the test on T-47D breast is 13.3%; in the test with BT-549 breast, 26.2%; with MDA-MB-435 melanoma, 30.3%; with SW-620 colon, 21.9%; in the test on HCT-116 colon, 5.84% (active); in the test on HCC-2998 colon, 21.7%. For the same compound, the growth in the test with KM12 colon was 21.3%.

With `COc1ccc(-c2nc3ccccn3c2-c2nc3ccc(Cl)cc3[nH]2)cc1`, the growth in the test on T-47D breast was 75%; in the test on BT-549 breast it was 94.4%; with MDA-MB-435 melanoma it was 86.9%; with SW-620 colon, 88.4%; in the test on MCF7 breast, 79.6%; in the test with HCC-2998 colon, 97.6%. The growth with KM12 colon is 86.4%.

As to `CC(=O)O[C@H]1CC[C@@]2(C)[C@@H](CC[C@@H]3[C@@H]2CC(=O)[C@@]2(C)[C@H]3C[C@@H](C3CCCC3=O)[C@@H]2C(C)=O)C1` (stereo partly drawn), the growth in the test on T-47D breast is 91.1%; in the test with BT-549 breast, 103%; with MDA-MB-435 melanoma, 118%; with SW-620 colon, 111%; in the test on HCT-116 colon, 90.1%.

Take `Cn1c(=O)c2c(ncn2CCC(=O)Nc2ccc(F)cc2)n(C)c1=O`: the growth in the test with T-47D breast was 94.1%; in the test with BT-549 breast it was 90.3%; in the test with MDA-MB-435 melanoma, 110%; in the test on SW-620 colon, 106%; with HCT-116 colon, 87.7%; in the test with HCC-2998 colon it was 115%. In the test on KM12 colon, the growth is 103%.

For `N#CC1C(=N)Cc2ccccc2-c2ccccc21` (stereo not drawn), the growth is 60.9% with T-47D breast; 41.5% in the test with BT-549 breast; -23.8% (active) in the test on MDA-MB-435 melanoma; 19.2% with SW-620 colon; 33.1% in the test on HCT-116 colon; 86.8% in the test on HCC-2998 colon. Further, in the test with KM12 colon, the growth was 18%.

Consider `O=C1c2ccccc2NC(c2cn(-c3ccccc3)nc2-c2cccs2)N1Cc1ccccc1` (stereo not drawn), for which the growth was 54.9% with T-47D breast; 88.5% in the test with BT-549 breast; 97.5% in the test on MDA-MB-435 melanoma; 97.3% in the test on SW-620 colon; 65.9% with HCT-116 colon; 95.1% with HCC-2998 colon. The growth with KM12 colon was 83.7%.

In the case of `COc1ccc2nc(-c3c(-c4ccccc4)nc4ncccn34)[nH]c2c1`, the growth in the test on T-47D breast is 82.1%; in the test on BT-549 breast it was 110%; in the test with MDA-MB-435 melanoma, 104%; in the test on SW-620 colon, 108%; in the test on HCT-116 colon, 97.1%; with HCC-2998 colon it was 101%. The growth with KM12 colon was 111%.
